# Test results taken from PubChem BioAssay AID1645858 (Buhrlage Lab, Dana-Farber Cancer Institute and Novartis …, 2021).
# The campaign covered roughly 47,000 compounds. About 330 (0.7%) were called active. No stated cut-off is given here; in the data, active means inhibition above about 30%; inactive means the rest. The sample as a whole holds a higher share of actives than the screen did.
# Biological target: OTU domain-containing protein 3 (Homo sapiens) (UniProt Q5T2D3)
# Experiment: inhibitors of human OTUD3 deubiquitinase (AID 1645858)
# Settings: purified OTUD3, Ub-rhodamine fluorescence, 2 h; at 25 µM; hits give high values
# OTU domain-containing protein 3 (Homo sapiens), sequence (Q5T2D3 whole entry, looked up, the tested form may be a part): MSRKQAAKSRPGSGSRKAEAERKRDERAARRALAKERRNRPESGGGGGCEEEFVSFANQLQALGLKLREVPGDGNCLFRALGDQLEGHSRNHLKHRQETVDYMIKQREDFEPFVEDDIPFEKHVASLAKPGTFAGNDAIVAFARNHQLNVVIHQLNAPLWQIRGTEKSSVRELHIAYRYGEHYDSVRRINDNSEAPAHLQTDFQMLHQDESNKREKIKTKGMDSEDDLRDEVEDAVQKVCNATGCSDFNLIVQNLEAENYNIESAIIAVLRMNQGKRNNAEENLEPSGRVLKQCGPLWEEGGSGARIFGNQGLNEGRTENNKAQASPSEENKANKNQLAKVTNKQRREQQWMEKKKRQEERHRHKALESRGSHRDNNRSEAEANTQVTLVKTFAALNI
row,SMILES,inhibition
1,Cc1cc(-c2ccc(S(=O)(=O)Nc3cccc(CN4CCCC4)c3)s2)n[nH]1,-13.6% (inactive)
2,O=C(Cn1c(=O)n(Cc2ccc3c(c2)OCO3)c(=O)c2ccccc21)NCc1ccco1,0.529% (inactive)
3,Cc1coc2c(C)c3oc(=O)c(CC(=O)N4CC[C@@]5(O)CCCC[C@H]5C4)c(C)c3cc12,-9.33% (inactive)
4,Cc1noc(-c2cccn(Cc3cc(F)ccc3F)c2=O)n1,5.03% (inactive)
5,O=C(CNS(=O)(=O)/C=C/c1ccccc1)N1CCCC(c2nc3ccccc3s2)C1 (stereo not drawn),-13.9% (inactive)
6,COC(=O)c1cc(S(=O)(=O)Nc2ccc(NC(=O)c3ccccc3)cc2)ccc1Cl,2.44% (inactive)
7,Cc1cccc(-c2nnc(-c3cccc(S(=O)(=O)N4CCCC4)c3)o2)c1,10.7% (inactive)
8,O=C(NC1CCN(Cc2ccccc2)CC1)c1cc2cn(C3CC3)cc2s1,-34.6% (inactive)
9,OC1CCC(Nc2nc(CN3CCOCC3)nc3sc4c(c23)CCC4)CC1 (stereo not drawn),1.88% (inactive)
10,Cc1cc(Cl)ccc1NC(=O)c1ccc(=O)[nH]c1,-2.31% (inactive)
11,COc1ccc(CC2c3cc(OC)c(OC)cc3CCN2C(=O)c2ccc(C)c(Cl)c2)cc1OC (stereo not drawn),1.03% (inactive)
12,Clc1ccc(C2NC3=NCN(Cc4ccco4)CN3c3nc4ccccc4n32)cc1 (stereo not drawn),11.6% (inactive)
13,CC(Sc1ncnc2ccccc12)C(=O)NCc1ccc2c(c1)OCO2 (stereo not drawn),12.8% (inactive)
14,CCc1nnc(-c2ccc(=O)n(CC(=O)N3CCN(C(C)C)CC3)c2)o1,-5.08% (inactive)
15,CCN1C(=O)COc2cc(-c3noc(C(=O)N4CCN(c5ccccc5)CC4)n3)ccc21,5.26% (inactive)
16,COc1ccc(-c2[nH]c3ccccc3c2SCCNC(=O)c2ccc(S(=O)(=O)N3CCOCC3)cc2)cc1,11.6% (inactive)
17,Cc1nc(NC(=O)c2ccc(F)cc2Cl)sc1-c1ccccc1,-3.32% (inactive)
18,O=C(CSC1=NC2(CCCCC2)Nc2ccccc21)Nc1cccc(F)c1,-11.6% (inactive)
19,Cc1cc(C)n(CCCNS(=O)(=O)c2ccc(C(C)(C)C)cc2)n1,-3.74% (inactive)
20,Cc1nn(-c2ccccn2)c2ncc(C(=O)c3cc(F)ccc3O)cc12,-3.93% (inactive)
21,O=C(CSc1nnc(-c2ccncc2)n1Cc1ccccc1)Nc1cccc(Cl)c1,-10.3% (inactive)
22,COc1cc(OC)cc(-c2nnc(NC(=O)c3ccc([N+](=O)[O-])o3)o2)c1,40.4% (active)

row,SMILES,inhibition
1,COCCn1cc2c3c(cccc31)CN(C(=O)c1cnccn1)CC2,-12.8% (inactive)
2,CC(=O)N1CCC(N2CCC[C@H]2c2nc(-c3ccc(OC4CCCCC4)nc3)no2)CC1,-18.8% (inactive)
3,Cc1ccc(C(=O)N2C[C@H]3NC(=O)c4ccccc4C(=O)[C@@]3(C)C2)cc1,-0.0157% (inactive)
4,O=C(CCc1nnc2n(CCc3ccccc3)c(=O)c3ccccc3n12)N1CCOCC1,4.98% (inactive)
5,CSc1nccc(-c2ccc(F)cc2)c1C#N,11% (inactive)
6,COc1ccc(N2CC(C(=O)OCC(=O)Nc3ccc(F)cc3)CC2=O)cc1 (stereo not drawn),-3.39% (inactive)
7,COCCN1[C@H]2CCN(Cc3ccccn3)CC[C@@H]2Oc2ccccc2S1(=O)=O,7.81% (inactive)
8,CSc1nc2c(c(Nc3ccc(C(C)=O)cc3)n1)CCC2,-0.0554% (inactive)
9,CCCCCCSc1ncnc2c1sc1nc(-c3ccccc3)c3c(c12)CC(C)(C)OC3,-6.83% (inactive)
10,O=C(NCc1ccc(F)cc1)C1CCc2nc(N3CCCCC3)ncc2C1 (stereo not drawn),1.53% (inactive)
11,N#Cc1cccc(S(=O)(=O)c2c[nH]c3ccc(Cl)cc3c2=O)c1,-5.74% (inactive)
12,N#Cc1ccc(NC(=O)Nc2cccn(Cc3ccccc3F)c2=O)cc1,37.7% (active)
13,COc1c(O)c2c(=O)cc(OC)c3c4c(OC)cc(=O)c5c(O)c(OC)c(CC(C)OC(=O)c6ccccc6)c(c(c1CC(C)OC(=O)Oc1ccc(O)cc1)c23)c54 (stereo not drawn),-24.8% (inactive)
14,CCc1cc(C(=O)NCc2ccccc2)nc2ccnn12,-0.736% (inactive)
15,CC(=O)c1ccc(NC(=O)CSc2ncnc3c2cnn3-c2ccc(C)cc2C)cc1,-0.915% (inactive)
16,C=C1CCC2[C@](C)(CCC[C@]2(C)C(=O)OC)[C@H]1CCc1ccoc1C[N+](C)(C)Cc1ccccc1 (stereo partly drawn),22.7% (inactive)
17,Clc1cc2nc(N3CCN(c4ccccn4)CC3)c3nncn3c2cc1Cl,44.6% (active)
18,NS(=O)(=O)c1ccc(NS(=O)(=O)c2ccc(NC(=O)c3ccccc3)cc2)cc1,4.22% (inactive)
19,CC(C)C(NS(=O)(=O)c1ccccc1)C(=O)OCC(=O)Nc1cc([N+](=O)[O-])ccc1F (stereo not drawn),6.16% (inactive)
20,COCCN(C(=O)CCC(=O)Nc1ccccn1)C(C(=O)NCC1CCCO1)c1ccc(C)cc1 (stereo not drawn),12.3% (inactive)
21,COc1cccc(NC(=O)C2Cc3ccccc3N2C(=O)c2ccccc2)c1 (stereo not drawn),12% (inactive)
